Rows were chosen to be rich in hits. Some 3.5% of all compounds tested hit in one or more screens of this group.
Tau fluor cs: counter-screen for tau fibril formation inhibitors; tau K18 P301L Alexa594 fluorescence, heparin fibrillization; AID 1463; Potency, µM (highest dose often 57.7 µM), without a hit: at the top dose activity change, negative = decrease; actives 0.93% (n = 280,000); further: nearly all actives have a fitted effect of over 55% in size
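Human tau K18 P301L (15 uM unlabeled, 0.24 uM Alexa 594-labeled) in 100 mM sodium acetate pH 7 with 20 uM heparin, 6 hr at 37 C. ThT 30 uM added, 1 hr ambient; Alexa 594 FP and total fluorescence read at 555/632 nm.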
Tau FP inhib: inhibitors of human tau fibril formation. K18 P301L tau heparin fibrillization, Alexa594 FP, 6 h. Potency, µM (titrated, usually from 57.7 µM), for the others: top-dose activity, negative = inhibition, actives largely listed as inhibitors. actives 0.39% (n = 280,000); further: nearly all actives have a fitted effect of over 55% in size
Target sequence (P10636 561-689 P618L limits assumed): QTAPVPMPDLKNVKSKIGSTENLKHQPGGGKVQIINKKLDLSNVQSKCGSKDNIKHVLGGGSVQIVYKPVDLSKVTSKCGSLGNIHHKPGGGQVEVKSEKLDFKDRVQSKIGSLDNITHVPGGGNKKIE
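Heparin (20 uM) drove fibril formation of recombinant tau K18 P301L, 15 uM unlabeled with 0.24 uM Alexa 594 label, for 6 hr at 37 C in 100 mM sodium acetate pH 7. Fluorescence polarization (555/632 nm) read 1 hr after 30 uM ThT.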
TRb-SRC2 inh: inhibitors of human thyroid hormone receptor beta-SRC2 interaction. TRbeta-SRC2 peptide binding, fluorescence polarization; receptor liganded with 1 µM T3. actives 0.065% (n = 280,000). Potency, µM (series often up to 106 µM), for inactives: top-dose activity change, negative = inhibition, most hits filed as inhibitors. AID 1469;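 further: plate controls were bound peptide for no effect and peptide without receptor for full effect; nearly all actives have a fitted effect of over 50% in size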
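Each compound concentration gave % activity, normalized to unbound and bound Texas Red SRC2 controls, from polarization read after 5 hr ambient incubation with T3-loaded human TRb LBD.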
TR SRC2 fluor cs: counter-screen for TRb-SRC2 inhibitors: fluorescence interference; TRb/SRC2 Texas Red total fluorescence interference; Potency, µM (top dose mostly 106 µM), without a hit: at the top dose fluorescence change, negative = quenching; actives 0.29% (n = 280,000); AID 1479; active means well fitted curve in either direction with a large enough effect; inconclusive means small, poorly fitted or top-dose-only effect
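Human TRb ligand-binding domain at 0.6 uM with 20 nM Texas Red SRC2 peptide in Tris buffer containing 1 uM T3 and 5% DMSO, incubated with compound 5 h at ambient temperature. Total fluorescence (555/632 nm) calculated as parallel + 2 × perpendicular.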
Tau fibril ThT: tau fibrillization inhibition (ThT binding); actives 2.1% (n = 270,000); recombinant tau K18 P301L (four-repeat tau fragment), heparin-induced fibrillization, ThT fluorescence; AID 1460; Potency, µM (titrated, usually from 57.4 µM), for the others: top-dose activity, negative = inhibition, hits mostly inhibitors; further: nearly all actives have a fitted effect of over 55% in size
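Recombinant human tau K18 fragment […] carrying P301L, 15 uM unlabeled plus 0.24 uM Alexa 594-labeled, was fibrillized with 20 uM heparin in 100 mM sodium acetate pH 7 for 6 hr at 37 C; 30 uM ThT fluorescence read after 1 hr.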
JMJD2E inh: inhibitors of human JMJD2E histone demethylase; B2RXH2; JMJD2E catalytic domain, FDH-coupled NADH fluorescence (FDH is formaldehyde dehydrogenase); Potency, µM (top dose mostly 57.1 µM), for inactives: at the top dose activity change, negative = inhibition, hits mostly inhibitors; actives 1.6% (n = 230,000); active means well fitted inhibition curve with a large enough effect, not every such curve was filed as active; inconclusive means small, poorly fitted or top-dose-only effect, or another doubt; inactive means no such curve, though single readings can be large or run the other way;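 further: 0% = wells with enzyme and -100% = buffer wells without enzyme; nearly all actives have a fitted effect of over 50% in size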
Target sequence (B2RXH2 1-337 limits assumed): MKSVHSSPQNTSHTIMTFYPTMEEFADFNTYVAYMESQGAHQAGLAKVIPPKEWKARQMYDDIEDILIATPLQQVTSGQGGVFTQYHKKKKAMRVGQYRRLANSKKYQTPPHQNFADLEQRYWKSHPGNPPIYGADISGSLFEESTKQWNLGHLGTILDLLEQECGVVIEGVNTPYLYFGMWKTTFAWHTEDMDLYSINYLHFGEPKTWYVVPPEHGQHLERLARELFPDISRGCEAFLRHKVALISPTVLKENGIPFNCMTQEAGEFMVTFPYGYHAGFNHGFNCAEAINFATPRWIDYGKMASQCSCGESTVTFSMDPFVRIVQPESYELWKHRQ
* = called active by the depositor; ? = inconclusive; / = not tested or not shown; [ ] = remark or other dose. Unless noted, the call rests on the fitted dose curve; in most records, active means well fitted curve in the direction sought with a large enough effect; inconclusive means small, poorly fitted or top-dose-only effect, or another doubt; inactive means no such curve, though single readings can be large; an effect the other way counts as inactive or inconclusive. Unless noted, on the % scale 0 is the no-effect control and ±100 the full control effect; potency means the concentration at half of the fitted maximal effect.

SMILES | Tau fluor cs | Tau FP inhib | TRb-SRC2 inh | TR SRC2 fluor cs | Tau fibril ThT | JMJD2E inh
CC1(OC(=O)C2CCCC2)C(=O)C=C2C=C(c3ccsc3)N(Cc3ccc4c(c3)OCO4)C=C2C1=O (configuration not stated) | -3%[11.6 µM] | 8%[11.6 µM] | 4%[11.2 µM] | 1%[11.2 µM] | ? | ?
COc1ccc(Nc2ncccc2C(=O)NCc2ccccc2)cc1 | ? | ? | -3% | -3% | -17% | -4%
COC(=O)CSc1nnc(SCc2ccc(Cl)cc2)s1 | -23% | -11% | 5% | 1% | -10% | -1%
O=C1C(Cc2ccc3[nH]ccc3c2)NC(=S)N1c1ccccc1 (configuration not stated) | -17% | 11% | -8% | -3% | ? | ?
O=[N+]([O-])c1ccc(-c2c[nH]c(=S)[nH]2)cc1 | ? | ? | 7% | 1% | 25µM* | 22%
COCCNC(=O)C(NC(=O)C1CCCCC1)C(C)C (configuration not stated) | -9% | -3% | -9% | -1% | -9% | 3%
CCC(=O)NC1=C(NC(C)c2ccccc2)C(=O)c2ccccc2C1=O (configuration not stated) | -11% | 2% | -9% | 1% | ? | -2%
COc1ccc(C(=O)c2ccc(Cl)c([N+](=O)[O-])c2)cc1 | -28% | 5% | -2% | -2% | ? | -3%
COc1cc(C2C(C(=O)c3cccs3)=C(O)C(=O)N2Cc2ccco2)cc(OC)c1OC (configuration not stated) | -4% | -17% | -11% | 2% | -7% | -17%
O=C(O)c1cccc(N/N=C/c2ccc(F)c(F)c2)c1 | -6% | 2% | -7% | -2% | ? | -25%
CCN(CC)S(=O)(=O)c1ccc(C(=O)NCCSc2c(-c3ccc(C)cc3)[nH]c3ccccc23)cc1 | 3.2µM*[quencher] | -1% | -5% | 1% | -4% | /
O=C(N/N=C/c1cc([N+](=O)[O-])ccc1O)Nc1ccccc1 | -22% | 3% | -5% | -3% | ? | 28µM*
N#CC1=C(S)N(c2ccccc2)C(c2ccco2)NC1=O (configuration not stated) | -10% | -12% | -10% | -3% | 4% | 3%
COc1ccc(C(C(=O)NC2CCCCC2)N(CC2CCCO2)C(=O)C2COc3ccccc3O2)cc1OC (configuration not stated) | 5% | 0% | 6% | 1% | -4% | -3%
N#C/C(=C/c1ccc(N2CCOCC2)o1)c1ccc(Cl)cc1 | ? | ? | 1% | 19% | 16µM* | ?
Cc1ccc(N2NC(C)(c3cccs3)NC2=S)cc1 (configuration not stated) | ? | -8% | 1% | 1% | 16µM* | ?
COc1ccc(NC(=O)Nc2sc3nc4n(c(=O)c3c2C)CCC(C)CC4)cc1OC (configuration not stated) | 8.9µM*[quencher] | ? | 5% | 4% | ? | /
Oc1[nH]c2ccccc2c1N=NC(=S)NCC1CCCO1 (configuration not stated) | 0% | 2% | 0% | 0% | 0% | -9%
CCOC(=O)Oc1c(OC)cc(C(=O)O[C@H]2C[C@H]3CN4CCc5c([nH]c6cc(OC)ccc56)[C@@H]4C[C@H]3[C@@H](C(=O)OC)[C@@H]2OC)cc1OC | / | / | -7%[53 µM] | 1%[53 µM] | / | ?
N#Cc1c(Nc2ccccc2)sc(C(=O)c2ccc(F)cc2)c1N | ? | 1% | -4% | 0% | ? | -1%
Cc1ccc(S(=O)(=O)N(C)CC(=O)OCC(=O)NC(=O)NC(C)C)cc1 | -2% | -1% | 5% | 0% | -2% | 8%
Cc1cc(=O)cc2oc3cc(N)c(-c4c(C)cc(O)cc4O)c(C)c3nc1-2 | ? | 22µM* | ? | ? | 14µM* | 8.9µM*
O=S(=O)(/N=S1/CC=CCN1S(=O)(=O)c1ccccc1)c1ccccc1 (configuration not stated) | -1% | ? | -26% | 0% | ? | 28µM*
O=c1cc(N2CCN(c3ccc(F)cc3)CC2)[nH]c(=O)n1-c1ccc(Br)cc1 | -9% | 3% | 7% | 2% | ? | /
O=C(O)C(=O)/C(=C\c1ccc([N+](=O)[O-])cc1)c1ccc2ccccc2n1 | -24% | 2% | -2% | -1% | 16µM* | -21%
SMILES | Tau fluor cs | Tau FP inhib | TRb-SRC2 inh | TR SRC2 fluor cs | Tau fibril ThT | JMJD2E inh
CCOC(=O)c1ccc(NC(=O)c2nc[nH]c2C(=O)N[C@@H](Cc2ccccc2)C(=O)OC(C)(C)C)cc1 | ? | ? | -4% | 0% | ? | ?
O=C(/C=C/c1cn(CC(O)CN2CCCCCC2)c2ccccc12)c1ccc(Br)cc1 (configuration not stated) | ? | -12% | -1% | -4% | 22µM* | /
Cc1ccc(C(=O)/C=C/c2ccccc2[N+](=O)[O-])cc1 | -21% | 14% | -4% | -3% | ? | 7%
CCn1c(C)c(CS(=O)(=O)c2ccccc2)[nH]c1=O | -18% | ? | 4% | -1% | ? | 28µM*
CCOC(=O)c1c(C)oc2c1c(C(c1cccnc1)N1CCN(C)CC1)c(O)c1ccccc12 (configuration not stated) | -27% | 11% | -6% | -5% | ? | -16%
CN(C)c1ccc(/C=C/c2ccc3c4ccccc4ccc3[n+]2-c2ccccc2)cc1 | 0.79µM*[fluorescent] | ? | ? | 13µM*[fluorescent] | 2µM* | ?
O=C(Cn1nnc(-c2ccccc2)n1)N/N=C/c1cccc([N+](=O)[O-])c1 | -27% | 4% | -1% | -4% | -10% | 10%
CS(=O)(=O)c1ccc(Sc2nc3ccccc3s2)c([N+](=O)[O-])c1 | ? | 10% | -13% | -2% | ? | 6%
CC1(OC(=O)c2cccs2)C(=O)C=C2C=C3CCCN3C=C2C1=O (configuration not stated) | -23%[11.6 µM] | ? | 0%[11.2 µM] | -3%[11.2 µM] | 5µM* | 5.6µM*
COc1ccc(C(=O)/C=C/c2ccccc2F)c(OC(=O)c2ccc([N+](=O)[O-])cc2)c1 | ? | 11% | 0% | -2% | ? | 4%
CCCN(C(=O)C1CCN(S(=O)(=O)c2c(C)noc2/C=C/c2ccc(C)cc2)CC1)c1ccccc1F | -5% | -4% | 6% | -5% | -2% | /
O=c1c(Br)c(N2CCCC2)cnn1-c1ccccc1 | 6% | 1% | 1% | 1% | 3% | 3%
O=C1N=c2ccccc2=C1c1c(O)n(-c2cccc(F)c2)[nH]c1=O | -25% | ? | 4% | -4% | 14µM* | ?
COc1ccccc1Nc1ccc(N)cc1 | ? | ? | 10% | 1% | 16µM* | -14%
Cc1cc(C)c2cc(CN(CCO)Cc3nnnn3Cc3ccc(F)cc3)c(=O)[nH]c2c1 | 2% | 1% | -4% | 2% | -3% | ?
COc1ccc(-c2n[nH]c(C(F)(F)F)c2-c2cc3ccccc3o2)c(O)c1 | ? | -1% | 0% | -11% | 18µM* | ?

Compound activity as filed in PubChem.
